Test results reported in PubChem BioAssay (NCATS).
Several values for one entry are separate records, joined by “and”; a condition that tells them apart may be missing. Equal values may be shown once. Results filed as inconclusive are left out. A number with no mark means an inactive call. Activity calls are given as the source filed them. Calls come from the whole dose curve; as a rule, active = well fitted curve in the direction sought with a large enough effect; inconclusive = small, poorly fitted or top-dose-only effect, or another doubt; inactive = no such curve, though single readings can be large or run the other way.

experiment: qHTS Assay for Identifying Gametocytocidal Compounds (AID 743244);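 for max response: actives lower the fluorescent signal which means gametocytes are killed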; settings: P. falciparum 3D7 stage III-V gametocytes, alamarBlue, 72 h; max response: active compounds read low
Excerpt: Malaria cases and deaths have dropped 50% in 29 countries since 2000 due to the combined effects of long-lasting insecticidal bednets, indoor residual spraying, and artemisinin-based combination therapies (ACTs). This success has raised hopes for malaria eradication and consequently stimulated interest in developing new reagents that block gametocyte transmission such as novel and safe gametocytocidal drugs. However, previous drug development efforts have focused primarily on the asexual parasites that cause symptoms, but not malaria transmission. Consequently, patients can remain infectious for weeks after the clearance of asexual parasites and clinical symptoms. To be transmitted from person to person via a mosquito, the parasites must switch from asexual to sexual development and produce male and female gametocytes. Malaria gametocytes consist of five stages (I, II, III, IV and V). The late stage gametocytes (III, IV and V) are difficult to be cultured in vitro and the long lifespan of mature gametocytes allows them being transmitted from host to mosquitoes unless they are completely eliminated by gametocytocidal agents. To identify gametocytocidal compounds which are capable of killing late stage P. falciparum gametocytes, a high throughput gametocyte viability assay was employed. This assay uses oxidoreduction indicator, alamarBlue, as a general measure of metabolic activity of gametocytes. Within live cells, the nonfluorescent resazurin is reduced to resorufin, a bright red fluorescence dye. Fluorescence decreases upon treatment of gametocytocidal compounds. P. falciparum gametocyte (3D7 strain) was used in this study.
The 1536-well gametocycidal viability assay was based on the previous method of Tanaka et al. Stage III-V gametocytes were tested against three compound libraries, including 4265 compounds from NCGC pharmaceutical collection, 400 from Malaria Box library, and 550 from an internal collection of kinase inhibitors. Briefly, 2.5 ul/well incomplete medium was dispensed into each well of 1,536-well plates using the Multidrop Combi followed by 23 nl compound transferring using the NX-TR Pintool (WAKO Scientific Solutions, San Diego, CA). Then, 2.5 ul/well of gametocytes was dispensed with a seeding density of 20,000 cells/well using the Multidrop Combi. The assay plates were incubated for 72 h at 37C with 5% CO2. After addition of 5 ul/well of 2X AlamarBlue dye (Life Technologies, cat. no. DAL1100), the plates were incubated for 24 h at 37C with 5% CO2 and then were read in a fluorescence detection mode (Ex = 525 nm, Em = 598 nm) on a ViewLux plate reader (PerkinElmer).
% is set by controls: 0 for no effect and ±100 for the full control effect; potency is the fitted concentration of half-maximal effect.

For `O=C(O)Cc1cnc[nH]1`, which max response is on record?
The max response was 3.18%.

Which Potency does the source give for `Nc1cccc2c(N)cccc12` here?
The Potency was 25.1 µM (active).

For `NC1CCc2cc(O)c(O)cc2C1` (stereo not given), which max response is on record?
The max response was 20.3%.

For `O=C(Cc1ccc(Cl)c(Cl)c1)N1CCCCC1CN1CCCC1` (stereo not given), which max response is on record?
Its max response is 17.1%.

Which max response does the source give for `Clc1cnc(Oc2ccc(Oc3ncc(Cl)cc3Cl)cc2)c(Cl)c1` here?
The max response was 17.9%.

Which max response does the source give for `O=C(O)COc1ccccc1` here?
The max response was -2.31%.

With `CCCN1CCO[C@@H]2c3cc(O)ccc3OC[C@H]21` as the molecule, how does the max response read?
The max response was -5.59% and 5.71%.

For `Cc1c(C(=O)Nc2cccc(C(F)(F)F)c2)cc(-c2ccccc2)n1CCCN1CCOCC1`, which max response is on record?
The max response was 12.4%.

Which Potency does the source give for `C=CCON=C(C[C@H]1O[C@@H]2O[C@]3(C)CC[C@@H]4[C@H](C)CC[C@@H]([C@H]1C)[C@@]24OO3)[C@H]1O[C@@H]2O[C@]3(C)CC[C@H]4[C@H](C)CC[C@@H]([C@@H]1C)[C@@]24OO3` here?
The Potency was 0.0083 µM (active).

Which Potency does the source give for `CC(=O)[O][Hg][c]1ccccc1` here?
The Potency was 1.12 µM (active).

With `COC(=O)[C@@H](N)CCCN=C(N)N[N+](=O)[O-]` as the molecule, how does the max response read?
The max response was 6.28%.

Which Potency does the source give for `C[C@@]12O[C@@H](C[C@]1(O)CO)n1c3ccccc3c3c4c(c5c6ccccc6n2c5c31)CNC4=O` here?
The Potency was 5.9 µM (active).

Which max response does the source give for `NCCc1c[nH]c2ccc(O)cc12` here?
The max response was 9.61%.

With `Cn1cnc(CCN)c1` as the molecule, how does the max response read?
The max response was 33.2%.

With `CCCCCCCCc1ccc(O)cc1` as the molecule, how does the max response read?
Its max response is -6.88%.

With `C[N+]1(C)C2CCC1CC(OC(=O)C(CO)c1ccccc1)C2` (stereo not given) as the molecule, how does the max response read?
The max response was 23.1% and 28.3%.

With `CN1CC[C@@H](c2c(O)cc(O)c3c(=O)cc(-c4ccccc4Cl)oc23)[C@@H](O)C1` as the molecule, how does the max response read?
Its max response is 13.4%.

Which max response does the source give for `CCOP(=O)(NC(C)C)Oc1ccc(SC)c(C)c1` (stereo not given) here?
The max response was 14.8%.

Which Potency does the source give for `O=C(Nc1cc(C(F)(F)F)cc(C(F)(F)F)c1)c1cc(Cl)ccc1O` here?
The Potency was 7.43 µM (active).

Which max response does the source give for `Cc1nccc2c1[nH]c1ccccc12` here?
The max response was 22.2%.

With `NC(=NCCC[C@H](N)C(=O)O)N[N+](=O)[O-]` as the molecule, how does the max response read?
The max response was 11.8%.

Which max response does the source give for `CC(C)NCC(O)c1ccc([N+](=O)[O-])cc1` (stereo not given) here?
Its max response is -16.1%.

For `COC(C)(C)CCCC(C)C/C=C/C(C)=C/C(=O)OC(C)C` (stereo not given), which max response is on record?
The max response was -9.95%.

Which max response does the source give for `O=C(O)C(Cl)Cl` here?
The max response was -4.42% and 4.64%.

With `CC1=NN=C(c2ccc(N)cc2)c2cc3c(cc2C1)OCO3` as the molecule, how does the max response read?
Its max response is 7.34%.

Which max response does the source give for `COc1nn(CSP(=S)(OC)OC)c(=O)s1` here?
The max response was 14.2%.

With `CCCN(CCC)C1CCc2ccc(O)cc2C1` (stereo not given) as the molecule, how does the max response read?
The max response was 6.52%.

Which max response does the source give for `CC(=O)[C@H]1CCC2C3CC[C@H]4C[C@H](O)CC[C@]4(C)C3CC[C@@]21C` (stereo not given in full) here?
The max response was 27.5%.

Which Potency does the source give for `CN[C@@H](C)C(=O)N[C@H]1CCCC[C@H]2CC[C@@H](C(=O)N[C@@H](c3ccccc3)c3cn(CCCCc4ccc(CCCCn5cc([C@@H](NC(=O)[C@@H]6CC[C@@H]7CCCC[C@H](NC(=O)[C@H](C)NC)C(=O)N76)c6ccccc6)nn5)cc4)nn3)N2C1=O` here?
Its Potency is 2.64 µM (active).

Which max response does the source give for `C=CC(=O)NCNC(=O)C=C` here?
The max response was 11%.

Which max response does the source give for `O=C1C(I)=CC(=C(c2cc(I)c(O)c(I)c2)c2ccccc2C(=O)O)C=C1I` here?
The max response was 4.96% and 16.9%.

Which max response does the source give for `C[C@]12N[C@H](Cc3ccccc31)c1ccccc12` here?
The max response was -6.68% and -2.83% and -7.09%.

With `CC(C)(C)C(O)C(Oc1ccc(Cl)cc1)n1cncn1` (stereo not given) as the molecule, how does the max response read?
Its max response is 12.8%.

Which max response does the source give for `CN[C@@H](C)[C@H](O)c1ccccc1` here?
The max response was -11.3%.

For `O=C(Nc1ccccc1-c1ccc(Cl)cc1)c1cccnc1Cl`, which max response is on record?
Its max response is 10.9%.

With `O=C(Oc1ccc([N+](=O)[O-])cc1)N1CCC(C(O)(c2ccc3c(c2)OCO3)c2ccc3c(c2)OCO3)CC1` as the molecule, how does the max response read?
Its max response is -4.93%.

With `O=[N+]([O-])c1c2ccccc2cc2ccccc12` as the molecule, how does the max response read?
The max response was -7.57%.

Which max response does the source give for `CS(=O)(=O)c1ccc(C(=O)C2C(=O)CCCC2=O)c([N+](=O)[O-])c1` here?
The max response was -23.2%.

Which max response does the source give for `Cc1ccccc1-n1c(Cn2cnc3c(N)ncnc32)nc2cccc(C)c2c1=O` here?
The max response was 15.4%.

Which max response does the source give for `O=C(O)CCCOc1ccc(Cl)cc1Cl` here?
The max response was 19%.
